Test results: PubChem BioAssay AID977622 (Broad Institute, 2014)
Fewer than 10 of roughly 1,900 compounds were called active. Inconclusive results (about 39%) are left out.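 Rule for the calls: active = Green signal of the normal strain falls at least twice as much as red signal of the resistant mutant, with overall culture growth loss under a set limit; inconclusive = no clear call, values can overlap the other calls; inactive = the rest.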 A selection follows.

How the values were obtained:
[1] = growth inhibition of wild-type GFP E. coli, dose response, h38 mutant RFP, cherry-pick (AID 977622); conditions: activity change: E. coli mixed culture, total growth OD600 at 50 uM, at 50 µM
[2] = test system: E. coli h38 humanized mutant ribosome RFP fluorescence, mixed culture, 24 h; test: as above; conditions: h38 mutant RFP at 50 uM; at 50 µM

Compound | activity change [1] | outcome [1] | activity change [2]
COCc1[nH]nc2c1C(c1ccc3c(c1)OCO3)N(c1ccc(OC)cc1)C2=O (centres undefined) | 1.74% | inactive | 
O=C(c1cc(COc2ccc(F)cc2F)on1)N1CCCC(c2ccccc2)C1 (centres undefined) | 5.17% | inactive | -5.01%
CCOC(=O)Cc1csc(SCC(=O)Nc2cc(C)ccc2OC)n1 | -33.1% | inactive | 38.6%
CC(=O)Nc1cccc(OCc2ccc([N+](=O)[O-])cc2)c1 | -10.5% | inactive | -23.9%
CC(CCc1ccccc1)NC(=O)CNC(=O)COc1ccccc1 (centres undefined) | -14.6% | inactive | 9.58%
O=S(=O)(NOCc1ccc(Cl)cc1)c1ccc(Cl)cc1 | -42.8% | inactive | -52%
O=C(c1cccc2ccccc12)C1CCCN(C(=O)CCc2cnccn2)C1 (centres undefined) | -12% | inactive | -5.75%
C[C@@H]1CN([C@@H](C)CO)C(=O)c2cc(NC(=O)Nc3cccc4ccccc34)ccc2O[C@@H](C)CCCCO[C@H]1CN(C)C | -2.41% | inactive | -18%
C[C@]12C(=O)N(c3ccc(F)cc3)C(=O)N1[C@@H]1c3ccccc3OC[C@@H]1[C@H]2c1ccccc1 | -20.2% | inactive | -13.6%
O=C(O)c1cccc2c1-c1ccc([N+](=O)[O-])cc1C2=O | -0.103% | inactive | -6.27%
COc1ccc([C@H]2C[C@H](O)C[C@@H](CCn3cc(-c4ccccc4)nn3)O2)cc1 | -21.6% | inactive | 19.3%
O=C(Nc1ccc(F)cc1)N1CCCCN2[C@@H](CO)[C@H](c3ccc(-c4ccncc4)cc3)[C@@H]2C1 | 12% | inactive | -0.029%
Cc1ccccc1S(=O)(=O)N1C[C@H]2CON(C)[C@H]2C[C@H]1c1cccc(-c2ccc(C#N)cc2)c1 | -28.1% | inactive | -10.7%
CC(=O)Nc1cccc(OCCCOc2cccc([N+](=O)[O-])c2)c1 | -16.8% | inactive | 44.4%
Nc1[nH]c(C(=O)c2ccccc2)c(-c2ccc3c(c2)OCO3)c1C(=O)NCCc1c[nH]c2ccccc12 | -18.1% | inactive | -20.2%
Cc1ccc2nc(-c3ccc(Cl)cc3)c(Cc3ccccc3C(F)(F)F)n2c1 | -10.5% | inactive | 37.7%
CC(C)n1nnnc1C1c2ccccc2C(=O)N1CCOc1ccccc1 (centres undefined) | -14.1% | inactive | -9.39%
Cc1occc1-c1nnc(SCC(=O)Nc2nc(-c3ccccc3)cs2)o1 | -4.96% | inactive | 8.71%
O=C(O)CC(CC(=O)Nc1ccc2ccccc2n1)c1ccccc1 (centres undefined) | -7.83% | inactive | 7.39%
CCOC(=O)c1cccc(OC(=O)CCNC(=O)c2ccc(Cl)cc2)c1 | -36.4% | inactive | -3.29%
C[C@H]1CN([C@@H](C)CO)C(=O)CCCn2nncc2CO[C@@H]1CN(C)Cc1ccccc1C(F)(F)F | -28.1% | inactive | -45.2%
Cn1nc(C(=O)Nc2cccc(S(=O)(=O)N3CCCCC3)c2)c2ccccc2c1=O | -5.66% | inactive | -3.97%
O=S1(=O)N[C@H](Cc2ccccc2)COc2cc(N3CCSCC3)ccc21 | -14.3% | inactive | 12%
CN(CCOc1ccccc1)S(=O)(=O)c1ccccc1C#N | -20.9% | inactive | 

Compound | activity change [1] | outcome [1] | activity change [2]
CN(C)S(=O)(=O)c1cccc(C(=O)OCC(=O)c2ccc3c(c2)NC(=O)CO3)c1 | -6.04% | inactive | 
O=C(COC(=O)C1CC2C=CC1C2)Nc1ccc([N+](=O)[O-])cc1 (centres undefined) | -15.1% | inactive | -8.7%
C[C@@H]1CN([C@@H](C)CO)C(=O)CCCn2nncc2CO[C@H]1CN(C)C(=O)Nc1cccc(C(F)(F)F)c1 | -2.42% | inactive | -7.01%
Fc1cccc(Cc2c(-c3ccco3)nc3c4ccccc4ccn23)c1 | 3.21% | inactive | 15.9%
O=C(c1ccccc1)C1Oc2ccccc2C2CC(c3cccs3)=NN12 (centres undefined) | -7.77% | inactive | 46.5%
C=CCSc1cc(C)nc2c(-c3ccccc3)c(C)nn12 | -4.42% | inactive | -3.25%
Cc1cc(C)c(OCC(=O)OCC(=O)N2CCc3ccccc3C2)c(C)c1 | -18.4% | inactive | -19.1%
Cc1noc(C)c1NC(=O)Nc1ccc2c(c1)C(=O)N([C@H](C)CO)C[C@H](C)[C@H](CN(C)C(=O)Nc1ccc3c(c1)OCO3)OCCCC[C@@H](C)O2 | -29.4% | inactive | -22.3%
COc1ccccc1NC(=O)CSc1nccn1Cc1ccc(F)cc1 | -34.2% | inactive | -43.9%
COc1cc2ccccc2cc1C(=O)NCC(c1cccs1)N(C)C (centres undefined) | -20.3% | inactive | 10.8%
COc1cccc(NC(=O)N(C)C[C@H]2Oc3ncc(C#Cc4cccnc4)cc3C(=O)N([C@H](C)CO)C[C@H]2C)c1 | -8.41% | inactive | -2.54%
O=C(O)CC(CC(=O)Nc1ccc(Oc2ccccc2)cc1)c1ccccc1 (centres undefined) | -38.6% | inactive | -21.4%
Cc1onc(-c2ccccc2Cl)c1C(=O)N1CCN(Cc2ccc3c(c2)OCO3)CC1 | -18.8% | inactive | -29.8%
Cc1cc(C)nc(SCCC(=O)Nc2ccccc2Cl)n1 |  | inactive | 4.04%
C=CCNc1ccc2c(c1)OC[C@H](CC(C)C)NS2(=O)=O | -16.5% | inactive | -12.1%
CCCCCCCNC(=O)c1ccc(N2CCC3(CC2)OCCO3)c([N+](=O)[O-])c1 | -71.7% | inactive | 33.2%
CCn1nc(C)cc1C(=O)N1CCCC(C(=O)c2ccc3ccccc3c2)C1 (centres undefined) | -3.63% | inactive | 3.47%
CSc1ccccc1C(=O)NCCc1ccc(S(=O)(=O)N2CCCCC2)cc1 | -6.73% | inactive | 
CCOc1ncccc1C(=O)OCC(=O)NCCCc1ccccc1 | -34.2% | inactive | 13.1%
Cn1cc(CN2CCCC(C(=O)Nc3cccc(-c4cc5ccccc5[nH]4)c3)C2)cn1 (centres undefined) | -25.9% | inactive | -29%
COc1ccccc1CC(=O)NCCCc1ccccc1 | 0.195% | inactive | 28.9%
CN1C(=O)c2cc(NC(=O)c3cccc(F)c3)ccc2OC[C@H]2O[C@@H](CC(=O)NCC3CCCCC3)CC[C@@H]21 | -45.8% | inactive | -19.3%
C[C@H](CO)N1C[C@H](C)[C@H](CN(C)C(=O)Nc2ccc(F)cc2)Oc2c(NC(=O)Nc3ccccc3)cccc2C1=O | -24.1% | inactive | 16.4%
O=C(Nc1c(S(=O)(=O)c2ccc(Cl)cc2)csc1Br)c1ccccc1Cl | 9.68% | inactive | 8.46%
